# From PubChem BioAssay (NCI)
# About 83,000 compounds went through this panel and 20% of them were active in at least one assay; those are over-represented in the sample as a whole.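 Each cell line was grown in a 96-well plate and treated with one concentration of compound for 48 hours. Values below 10 were considered active.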 A number with no mark means an inactive call. Calls of active or inactive are those of the source.
# Assays:
# Test in all cases: NCI-60 one-dose screen, 48 h (100 = growth as untreated, 0 = no growth, -100 = all killed)
# [1] = tested on: SR leukemia; conditions: 10 µM unless noted
# [2] = tested on: RPMI-8226 leukemia; conditions: 10 µM
# [3] = tested on: OVCAR-8 ovarian; conditions: 10 µM unless noted
# [4] = tested on: OVCAR-4 ovarian; conditions: 10 µM unless noted
# [5] = tested on: SK-OV-3 ovarian; conditions: 10 µM
# [6] = tested on: IGROV1 ovarian; conditions: 10 µM unless noted
# [7] = tested on: OVCAR-3 ovarian; conditions: 10 µM unless noted
# [8] = tested on: HS 578T breast; conditions: 10 µM unless noted
# [9] = tested on: T-47D breast; conditions: 10 µM
# [10] = tested on: BT-549 breast; conditions: 10 µM unless noted
# [11] = tested on: SW-620 colon; conditions: 10 µM unless noted
# [12] = tested on: MCF7 breast; conditions: 10 µM unless noted
# [13] = tested on: HCT-116 colon; conditions: 10 µM unless noted
# [14] = tested on: KM12 colon; conditions: 10 µM unless noted
# [15] = tested on: OVCAR-5 ovarian; conditions: 10 µM unless noted
# [16] = tested on: MDA-MB-435 melanoma; conditions: 10 µM unless noted
# [17] = tested on: HCC-2998 colon; conditions: 10 µM unless noted
# [18] = tested on: NCI/ADR-RES ovarian; conditions: 10 µM unless noted
Structure (SMILES),growth [1],growth [2],growth [3],growth [4] [%],growth [5] [%],growth [6],growth [7],growth [8],growth [9],growth [10],growth [11],growth [12],growth [13],growth [14],growth [15],growth [16],growth [17],growth [18]
COc1ccc(-c2[nH]ncc2Nc2cc(OC)c(OC)c(OC)c2)cc1,116%,33.2%,58.1%,51.2,18.4,43%,5.17% (active),49.8%,18%,27.3%,32.4%,23.1%,35.5%,32.5%,–,–,–,–
CCCCCCCCCCCCCCn1c2ccccc2c2c3c(c4c5cc(OC)ccc5oc4c21)C(=O)NC3=O,114%,112%,103%,–,–,106%,110%,95.6%,104%,101%,104%,102%,105%,102%,100%,103%,107%,–
O=C1c2cc(S(=O)(=O)O)ccc2C(=O)c2c1cccc2[N+](=O)[O-],98.2%,–,95.6%,115,106,120%,114%,106%,103%,98.3%,110%,101%,106%,104%,110%,105%,110%,111%
CSc1nnc(-c2sc3nnc(-c4ccccc4)c(-c4ccccc4)c3c2O)o1,62.5%,67.2%,85.8%,–,85.5,–,86.8%,98.4%,75%,74.1%,92.5%,83.5%,60.9%,72.9%,101%,88.4%,–,–
FC(F)(F)c1ccc2c(c1)n1cnnc1c1nncn21,84.1%,95.2%,–,111,109,119%,117%,–,102%,103%,108%,98.2%,105%,110%,110%,112%,108%,113%
CCOC(=O)c1c(Cl)c2c(n1Cc1cc(OC)cc(OC)c1)-c1oncc1CCC2,4.7% (active),9.5% (active),38.9%,–,27.5,–,-17.6% (active),29.6%,51.7%,69.9%,16.8%,10.7%,23.9%,29.6%,49.5%,-53% (active),55%,8.44% (active)
CCOC(=O)c1sc(NC(=O)CN2CCC(Cc3ccccc3)CC2)nc1C,83.7%,–,110%,98.6,102,87.6%,108%,83.4%,101%,104%,95.8%,94.4%,81.5%,106%,103%,105%,102%,94.1%
COC(=O)[C@H]1CCCN1C(=O)[C@H]1CCCN1C(=O)[C@@H](Cc1c[nH]c2ccccc12)NC(=S)Nc1cc(C(F)(F)F)cc(C(F)(F)F)c1,14.4%,–,66.8%,44.6,77.2,22.7%,48.3%,12.3%,50.2%,91.9%,64.2%,26.1%,39.5%,37.2%,76.4%,31.6%,31.8%,89.9%
COC(=O)c1c2c(c(C)[n+]([O-])c1C)C(=O)C=C(NCc1ccc(F)cc1)C2=O,2.14% (active),-20.9% (active),2.54% (active),–,–,-59.4% (active),-35.9% (active),-16.6% (active),-41.1% (active),-91.3% (active),-9.71% (active),-60.6% (active),0.358% (active),1.23% (active),-68.8% (active),-93.1% (active),-40.2% (active),-16.7% (active)
